Source: publication PMC5540273 (PLoS ONE, 2017)

Tests used:
Conditions in all cases: concentration: 1 μM, replicates: in singlicate; n = 1
[1] = tested on: CAMK2D
[2] = tested on: CAMK2G
[3] = tested on: CAMK4
[4] = tested on: CAMKK1
[5] = tested on: CAMKK2
[6] = tested on: CASK
[7] = tested on: T1, CDC2L1
T1 construct: gene CDK11B

[8] = tested on: CDC2L2
[9] = tested on: T2, CDC2L5
T2 construct: gene CDK13

[10] = tested on: T3, CDK11
T3 construct: gene CDK19

[11] = tested on: CDK2
[12] = tested on: CDK3
[13] = tested on: CDK4-cyclinD1
[14] = tested on: CDK4-cyclinD3
[15] = tested on: CDK4
[16] = tested on: CDK5
[17] = tested on: CDK7
[18] = tested on: CDK8
[19] = tested on: CDK9
[20] = tested on: CDKL1
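Also: KINOMEscan kinase panel screen.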

Compound	%Inh [1] [%]	%Inh [2] [%]	%Inh [3] [%]	%Inh [4] [%]	%Inh [5] [%]	%Inh [6] [%]	%Inh [7] [%]	%Inh [8] [%]	%Inh [9] [%]	%Inh [10] [%]	%Inh [11] [%]	%Inh [12] [%]	%Inh [13] [%]	%Inh [14] [%]	%Inh [15] [%]	%Inh [16] [%]	%Inh [17] [%]	%Inh [18] [%]	%Inh [19] [%]	%Inh [20] [%]
COc1ccc(NC(=O)c2ccc(-c3cc(-c4nnc(C)o4)ccc3C)cc2)cc1 [GW595885]	0	8	0	0	0	21	0	0	0	0	0	22	14	0	0	0	0	9	0	0
Fc1cccc(COc2ccc(Nc3ncnc4sc(-c5ccc[nH]5)cc34)cc2Cl)c1 [GW707818]	7	0	5	0	16	15	20	15	0	5	0	10	0	11	17	0	0	31	14	6
Cl.c1ccc(Cn2ccc3cc(Nc4ncnc5ccccc45)ccc32)cc1 [GW275568]	24	27	0	16	29	17	23	28	0	19	1	16	0	16	31	0	13	5	27	18
Clc1cc(Nc2ncnc3cc[nH]c23)ccc1OCc1ccccn1	19	0	0	0	0	0	12	15	0	29	8	1	10	0	10	22	29	0	30	16
Clc1cccc(-c2nc(Nc3ccncc3)c3ccccc3n2)c1 [GW873004]	0	0	27	11	0	0	0	7	15	2	0	0	21	0	0	0	10	50	0	30
Cl.O=S(=O)(c1cccc(F)c1)c1ccc(Nc2ncnc3cc(Br)sc23)cc1Cl [GSK306886]	9	0	0	0	20	47	3	20	0	0	6	44	0	7	17	0	0	0	6	19
Cc1ccc(NC(=O)c2cccc(C#N)c2)cc1-c1ccc(C(=O)Nc2ccncc2)cc1 [GSK1398463]	49	26	0	15	2	7	0	14	0	5	0	7	0	9	0	0	0	0	0	15
Cl.c1ccc(Cn2ncc3cc(Nc4ncnc5ccccc45)ccc32)cc1 [GW273749]	31	25	0	3	32	5	0	19	0	4	7	0	0	11	15	0	1	0	0	0
O=C(CCO)NCCn1ccc2ncnc(Nc3ccc(Oc4cccc(C(F)(F)F)c4)c(Cl)c3)c21	0	0	0	0	7	0	0	0	0	0	0	0	0	0	0	0	0	6	0	15
Nc1nc(-c2ccccn2)c(-c2ccnc3ccccc23)s1 [GW548057]	6	20	0	13	21	26	0	11	0	10	0	5	49	0	0	0	2	56	0	12
C[C@H]1CC[C@@H](C(=O)Nc2ccccc2)CN1c1cc(-c2ccc3c(N)n[nH]c3c2)nc(N)n1 [GSK2283293]	3	16	0	7	15	4	0	13	0	0	0	0	0	0	0	0	0	14	0	22
Cc1ccc(O)cc1Nc1cc(C(F)(F)F)nc2ccc(-c3ccncc3)cc12 [GW630823]	2	16	0	11	16	1	17	0	0	0	5	0	0	0	0	0	0	0	5	20
CS(=O)(=O)CCNCc1nc(-c2ccc3ncnc(Nc4ccc(OCc5cccc(F)c5)c(Cl)c4)c3c2)cs1.Cl [GW583340]	23	22	0	0	28	0	11	25	0	12	0	0	0	0	34	0	0	3	10	0
CNc1nccc(-c2c(-c3ccc(F)cc3)ncn2CCCN2CCOCC2)n1 [SB-222516]	11	16	27	8	14	1	0	0	22	13	0	0	17	16	0	0	7	38	0	24
CCc1nc(-c2cccc(N(C)S(=O)(=O)c3ccccc3)c2)c(-c2ccnc(Nc3ccc(N4CCN(C(C)=O)CC4)nc3)n2)s1 [GSK1645895]	24	37	0	30	32	5	11	16	0	6	0	0	0	3	0	0	0	0	15	1
CCc1nc(-c2cccc(C)c2)c(-c2ccnc(NC(=O)c3ccccc3)c2)s1	0	10	0	4	7	0	11	2	12	5	0	0	15	6	13	21	24	1	0	0
CSc1ccc(NC2=C(c3ccccc3Cl)C(=O)NC2=O)cc1 [SB-342411]	28	36	0	5	25	26	0	0	0	0	10	26	61	30	0	0	43	7	0	13
Cn1cc(-c2ccc3c(c2)CCN3C(=O)Cc2cccc(C(F)(F)F)c2)c2c(N)ncnc21 [GSK2606414]	0	5	0	7	0	75	0	0	0	37	0	0	0	0	6	0	0	34	0	0
Cl.Cn1ccc(-c2cccc(Nc3ccnc4cc(-c5nccs5)ccc34)c2)n1 [GW525701]	26	21	0	25	20	2	0	0	0	3	0	6	47	0	36	0	0	7	0	0
